# Assay outcomes from PubChem BioAssay.
# FBPA coupling cs – coupling enzyme interference in Giardia aldolase counter-screen; activity change, negative = inhibition, % at 58.2 µM, hits read low; 290,000 compounds, 0.67% hits; coupling enzyme system counterscreen, AmpLite Red fluorescence; in the data active means activity change below about -30%
#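 Coupling enzymes only (glyceraldehyde-3-phosphate) + compound, at 57.5 uM final, 10 min RT; add substrate/coupling/AmpLite Red mix, 20 min RT; fluorescence ex 525/em 598 nm. Actives flag coupling-system interference.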
# rTrxR1 inhibitor – rat TrxR1 inhibition | Potency, µM (doses to about 114 µM), for the others: top-dose activity change, negative = inhibition, most hits filed as inhibitors | recombinant rTrxR1, NADPH fluorescence consumption, selenite substrate | O89049 | 390,000 compounds, 1% hits; further: potency means the concentration at half of the fitted maximal effect; nearly all actives have a fitted effect of over 65% in size
#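 Rat TrxR1 (90 nM in the dispensed reagent) was pre-reduced with 400 uM NADPH for 5 min at room temperature, then incubated with compound for 15 min. After 400 uM selenite was added, NADPH fluorescence (Ex 340/Em 450 nm) was followed for 8 min.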
# GALK inhibitor – galactokinase (human) inhibition; Potency, µM (top dose mostly 57.5 µM), for the others: top-dose activity change, negative = inhibition, actives largely listed as inhibitors; 270,000 compounds, 0.007% hits; Purified GALK, Kinase-Glo residual ATP luminescence; further: potency means the concentration at half of the fitted maximal effect
#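 GALK at 5 nM final was combined with compound, 35 uM ATP and 100 uM galactose in HEPES pH8.0 with MgCl2 and DTT. The reaction ran one hour at room temperature before luminescent ATP detection.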
# TrxR1 substrate – is turned over as a substrate by rat TrxR1 | purified TrxR1 substrate turnover, NADPH consumption readout | 390,000 compounds, 0.01% hits | Potency, µM (top dose mostly 114 µM), for inactives: at the top dose activity change, negative = substrate turnover | O89049; further: potency means the concentration at half of the fitted maximal effect; nearly all actives have a fitted effect of over 50% in size
#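 Rat TrxR1, dispensed at 90 nM, was prereduced with 400 uM NADPH (final) for 5 min at ~22 deg C, then incubated with compound 15 min before 400 uM selenite. A first-read NADPH fluorescence drop versus no-compound background flagged substrates.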
# VP16 counter – inhibits Gal4-VP16 luciferase reporter, ROR gamma counter-screen; Drosophila S2 Gal4-VP16 UAS-luciferase, luminescence, 20 h; Potency, µM (series often up to 53.6 µM), without a hit: at the top dose activity, negative = inhibition, actives largely listed as inhibitors; 310,000 compounds, 3.5% hits;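 further: Gal4-VP16 expression switched on by copper sulfate through the metallothionein promoter; potency means the concentration at half of the fitted maximal effect; nearly all actives have a fitted effect of over 50% in size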
# RORg inh – inhibitors of mouse ROR gamma transcriptional activity. P51450. Drosophila S2 Gal4-RORgamma UAS-luciferase reporter, 20 h. Potency, µM (titrated, usually from 53.6 µM), inactives show at the top dose activity change, negative = inhibition, usual class: inhibitors. 310,000 compounds, 5.4% hits. AID 2551; further: potency means the concentration at half of the fitted maximal effect; nearly all actives have a fitted effect of over 60% in size
# Target sequence (P51450 whole entry, looked up, the tested form may be a part): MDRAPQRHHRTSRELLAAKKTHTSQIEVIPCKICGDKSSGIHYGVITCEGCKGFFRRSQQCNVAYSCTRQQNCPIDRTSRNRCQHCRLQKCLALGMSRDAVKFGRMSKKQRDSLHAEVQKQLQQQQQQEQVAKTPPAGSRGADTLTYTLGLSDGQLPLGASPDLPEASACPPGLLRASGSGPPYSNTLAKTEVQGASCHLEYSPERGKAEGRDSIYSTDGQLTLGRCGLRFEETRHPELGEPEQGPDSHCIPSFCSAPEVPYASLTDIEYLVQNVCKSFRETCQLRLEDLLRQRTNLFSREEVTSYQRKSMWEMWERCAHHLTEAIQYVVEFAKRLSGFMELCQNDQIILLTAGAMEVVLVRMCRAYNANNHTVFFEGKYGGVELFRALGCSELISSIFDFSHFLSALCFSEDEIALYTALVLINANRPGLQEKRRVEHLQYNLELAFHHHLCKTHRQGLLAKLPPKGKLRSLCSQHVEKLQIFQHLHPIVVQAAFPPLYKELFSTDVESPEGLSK
#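 Luminescence from a UAS-regulated Photinus luciferase reporter in stably transfected Drosophila Schneider cells is measured; decreased signal marks ROR gamma inhibition. Fusion expression is induced by 700 uM copper sulfate for 20 hr.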
# * = called active by the depositor; ? = inconclusive; . = not tested or not shown; ! = not active in a repeat; [ ] = remark or other dose. Rows were chosen to be rich in hits. Some 5.9% of all compounds tested hit in one or more screens of this group. Unless noted, the call rests on the fitted dose curve; in most records, active means well fitted curve in the direction sought with a large enough effect; inconclusive means small, poorly fitted or top-dose-only effect, or another doubt; inactive means no such curve, though single readings can be large; an effect the other way counts as inactive or inconclusive. On the % scale 0 is the no-effect control and ±100 the full control effect.
SMILES,FBPA coupling cs,rTrxR1 inhibitor,GALK inhibitor,TrxR1 substrate,VP16 counter,RORg inh
O=C(COc1ccccc1F)c1ccc(O)cc1O,10,18%,-1%,-4%,?,3.2µM*
CSc1nnc(-c2sc3cc(C(F)(F)F)cnc3c2-c2ccccn2)n1C,-3,8%[57.1 µM],0%,40%,5%,-2%
O=C(CN1CCC(NC(=O)C2CCCCC2)CC1)Nc1cccc(F)c1,-2,10%,-2%,1%,2%,7%
O=C(N[C@@H](Cc1ccccc1)C(=O)OCc1ccccc1)c1nc[nH]c1C(=O)N1CCN(c2ccccc2)CC1,2,18%,4%,-8%,?,10µM*
Cc1cc(Nc2ccc(Cl)cc2C)nc(-n2nc(C)cc2C)n1,.,10%[57.1 µM],.,2%[57.1 µM],.,.
CCC1(C)Cc2ccccc2C(=O)N1 (stereo not drawn),-1,-2%,3%,-11%,1%,0%
O=C(N/C(C(=O)N1CCOCC1)=C(\Sc1ncccn1)c1ccccc1)c1ccccc1,3,50µM*,1%,-4%,-6%,0%
COCCNC(=O)C1CCC(CNS(=O)(=O)c2ccc3c(c2)CC(C)N3C(=O)C2CC2)CC1 (stereo not drawn),.,7%,0%,4%,6%,6%
O=Nc1c2cc(-c3ccccc3)[nH]nc-2c2ccccc12,-2,23%,15%,4%,1%,-5%
CCOC(=O)C(C(=O)OCC)C(Nc1ccc(Br)cc1)c1ccccc1 (stereo not drawn),2,?,-3%,-1%,?,11µM*
CC(=O)Nc1ccc(SCCCC(=O)c2ccccc2)cc1,4,29%,0%,-5%,?,40%
O=C(CCC(=O)N1CCN(c2ccccc2F)CC1)N1CCN(c2ccc(F)cc2)CC1,2,7%[57.1 µM],0%,-8%[57.1 µM],-3%,32%
Cc1onc(-c2c(F)cccc2Cl)c1C(=O)NC1=NCCS1,-1,26%,1%,5%,22µM*,14µM*
CN(C(=S)NC(=O)/C=C/c1ccc(F)cc1)C1CCCCC1,1,1%,.,0%,2.5µM*,1.3µM*
CC1(C)Cc2c(sc(NC(=O)Cc3ccccc3)c2C#N)CO1,7,14%[57.1 µM],4%,2%[57.1 µM],-11%,-1%
COc1ccc(-n2nc(C(=O)Nc3cccc(Cl)c3)c3c4ccccc4n(C)c3c2=O)cc1Cl,.,25%,.,1%,.,.
NNc1nncc2ccccc12,-59*!,-5%[57.1 µM],.,?,?,7.1µM*!
O=C(NC(=S)N1CCN(c2ccc([N+](=O)[O-])cc2)CC1)c1ccc(F)cc1,-1,-24%,1%,-14%,1µM*,1.1µM*
N/C(=N\OC(=O)c1ccc(Br)o1)c1ccccn1,2,17%[57.1 µM],8%,5%[57.1 µM],-2%,11µM*
Cc1cc(-c2ccccc2)c2ccc(NC(=O)C(C)(C)C)nc2n1,-2,9%,-1%,3%,?,11µM*
Cc1cccnc1NC(=S)NCc1ccco1,3,?,1%,-1%,?,2µM*
O=C(NNC(=O)c1ccccc1OCc1ccccc1)c1ccccc1F,-2,10%,2%,3%,-14%,-17%
Cc1n[nH]c(=S)n1/N=C/c1cccc(OCc2ccccc2)c1,0,2%[57.1 µM],3%,1%[57.1 µM],-7%,36%
CCCNCC(O)Cn1c2ccccc2n2c(=O)cc(C)c(C#N)c12 (stereo not drawn),-3,16%[57.1 µM],-1%,15%[57.1 µM],-79%,0.71µM*
CC(C)c1nnc(NC(=O)c2sc3ccccc3c2Cl)s1,.,9%,-12%,0%,?,8.9µM*
CCOc1ccccc1C(=O)N(Cc1cc(OC)c(OC)c(OC)c1)c1ccccn1,.,14%,.,-5%,.,.
CN(C)CC(=O)Nc1nc(-c2ccccc2)cs1,-2,2%[57.1 µM],-2%,4%,?,11µM*
CCOC(=O)c1c(NC(=O)c2ccccc2)sc2c1CCc1ccccc1-2,2,15%,.,18%,-13%,-14%
